Hit rate of the full screen: of about 5,500 compounds, about 2,000 (36%) were called active. Not shown: some 18% with an inconclusive outcome. Rule as the data show it: active = normalized growth mostly below about 0.91 (no sharp cut-off); inconclusive = no clear call, values can overlap the other calls; inactive = mostly above about 0.92. The list shows a part of the results.
Assay: chemical genetic growth profiling, strain panel (AID 1159580);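 also: tested at 20 µM; growth read once vehicle control cultures reached saturation at 30 °C; 1 = growth at the plate median or of vehicle wells; lower values mean less growth of the strain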
Conditions: S. cerevisiae deletion strains, growth OD
[1] = locus YDL101C, strain DUN1, active compounds read low
[2] = locus YHR030C, strain SLT2, active compounds read low

Measured: normalized growth

N#C/C(NCc1cccs1)=C(\C#N)NCc1c(F)cccc1Cl
inactive: locus YAL013W, strain DEP1, active compounds read low 0.958 | locus YBR229C, strain ROT2, active compounds read low 0.977 | locus YCL061C, strain MRC1, active compounds read low 0.97 | [1] 0.979 | locus YDR150W, strain NUM1, active compounds read low 0.899 | locus YEL061C, strain CIN8, active compounds read low 0.998 | locus YGR078C, strain PAC10, active compounds read low 0.973 | [2] 0.919 | locus YHR087W, strain rtc3, active compounds read low 0.991 | locus YJL187C, strain SWE1, active compounds read low 1 | locus YJR043C, strain POL32, active compounds read low 0.988 | locus YJR075W, strain HOC1, active compounds read low 0.97 | locus YLR039C, strain RIC1, active compounds read low 0.939 | locus YLR058C, strain SHM2 (second series), active compounds read low 0.972 | locus YLR085C, strain ARP6, active compounds read low 0.957 | locus YLR262C, strain YPT6, active compounds read low 0.969 | locus YML094W, strain GIM5, active compounds read low 0.964 | locus YMR219W, strain ESC1, active compounds read low 0.986 | locus YMR263W, strain SAP30, active compounds read low 0.947 | locus YMR307W, strain GAS1, active compounds read low 0.919 | locus YNL153C, strain GIM3, active compounds read low 0.993 | locus YNL298W, strain CLA4 (second series), active compounds read low 0.959 | locus YNL322C, strain KRE1, active compounds read low 0.969 | locus YNR030W, strain Alg12, active compounds read low 0.964 | locus YOL006C, strain TOP1, active compounds read low 1.01 | locus YPL241C, strain CIN2, active compounds read low 0.973 | locus YPR135W, strain CTF4, active compounds read low 0.962

O=C(Nc1ccc(Cl)cc1)SCc1c(Cl)cccc1Cl
inactive: locus YAR019C, strain CDC15, active compounds read low 0.985 | locus YBL105C, strain PKC1, active compounds read low 0.976 | locus YBR135W, strain CKS1, active compounds read low 0.984 | locus YBR136W, strain MEC1, active compounds read low 0.967 | locus YBR160W, strain CDC28, active compounds read low 0.988 | locus YDL017W, strain CDC7, active compounds read low 0.976 | locus YDL028C, strain MPS1, active compounds read low 0.987 | [1] 0.974 | locus YDL108W, strain KIN28, active compounds read low 0.959 | locus YDL132W, strain cdc53, active compounds read low 0.999 | locus YDL214C, strain PRR2, active compounds read low 0.786 | locus YDR052C, strain DBF4, active compounds read low 0.974 | locus YDR054C, strain cdc34, active compounds read low 0.953 | locus YDR226W, strain ADK1, active compounds read low 0.969 | locus YDR477W, strain SNF1, active compounds read low 0.83 | locus YER123W, strain YCK3, active compounds read low 0.659 | locus YER133W, strain GLC7, active compounds read low 0.834 | locus YFL009W, strain cdc4, active compounds read low 1 | locus YFL029C, strain CAK1, active compounds read low 0.975 | locus YFR003C, strain YPI1, active compounds read low 0.972 | locus YFR028C, strain CDC14, active compounds read low 0.988 | locus YGR040W, strain KSS1, active compounds read low 0.808 | locus YGR052W, strain FMP48, active compounds read low 0.765 | locus YGR092W, strain DBF2, active compounds read low 0.763 | locus YHR079C, strain IRE1, active compounds read low 0.748 | locus YHR082C, strain KSP1, active compounds read low 0.787 | locus YHR205W, strain SCH9, active compounds read low 0.919 | locus YIL147C, strain SLN1, active compounds read low 0.973 | locus YJL095W, strain BCK1, active compounds read low 0.745 | locus YJL128C, strain PBS2, active compounds read low 0.92 | locus YJL157C, strain FAR1, active compounds read low 0.76 | locus YJR016C, strain ILV3, active compounds read low 0.995 | locus YJR066W, strain TOR1 (second series), active compounds read low 0.746 | locus YJR066W, strain TOR1, active compounds read low 0.788 | locus YKL048C, strain ELM1, active compounds read low 0.891 | locus YKL067W, strain YNK1, active compounds read low 0.8 | locus YKL101W, strain HSL1, active compounds read low 0.83 | locus YKL193C, strain SDS22, active compounds read low 0.973 | locus YKL203C, strain TOR2, active compounds read low 0.891 | locus YLR133W, strain CKI1, active compounds read low 0.816 | locus YLR403W, strain SFP1, active compounds read low 0.897 | locus YML070W, strain DAK1, active compounds read low 0.783 | locus YMR001C, strain CDC5, active compounds read low 0.971 | locus YMR205C, strain PFK2 (second series), active compounds read low 0.836 | locus YMR277W, strain FCP1, active compounds read low 0.975 | locus YNL006W, strain LST8, active compounds read low 0.989 | locus YNL020C, strain ARK1, active compounds read low 0.771 | locus YNL161W, strain CBK1, active compounds read low 0.974 | locus YNL183C, strain NPR1, active compounds read low 0.821 | locus YNL207W, strain RIO2, active compounds read low 0.955 | locus YNL222W, strain SSU72, active compounds read low 0.979 | locus YNL307C, strain MCK1 (second series), active compounds read low 0.721 | locus YOL078W, strain AVO1, active compounds read low 0.977 | locus YOL136C, strain PFK27, active compounds read low 0.761 | locus YOR061W, strain CKA2, active compounds read low 0.756 | locus YOR119C, strain RIO1, active compounds read low 0.905 | locus YOR231W, strain MKK1, active compounds read low 0.831 | locus YOR329C, strain SCD5, active compounds read low 0.979 | locus YPL031C, strain PHO85, active compounds read low 0.778 | locus YPL153C, strain RAD53, active compounds read low 0.798 | locus YPL204W, strain HRR25, active compounds read low 0.813 | locus YPL209C, strain IPL1, active compounds read low 0.972 | locus YPR025C, strain CCL1, active compounds read low 0.988 | locus YPR106W, strain ISR1, active compounds read low 0.963 | locus YPR111W, strain DBF20, active compounds read low 0.961 | strain NNK1, active compounds read low 0.954 | strain TSCII, active compounds read low 0.978
active: locus YFR019W, strain FAB1, active compounds read low 0.747 | [2] 0.793 | locus YLR113W, strain HOG1, active compounds read low 0.728 | locus YPL256C, strain CLN2, active compounds read low 0.811

From PubChem BioAssay AID1159580 (chemical genetic matrix, 2015)
